Experimental data: ChEMBL document CHEMBL3433997, “St. Jude Leishmania screening dataset” (2016)

These compounds were tested against Solute carrier family 2, facilitated glucose transporter member 1 (Homo sapiens) (UniProt P11166) (assay: ST_JUDE_LEISH: Cytotoxicity at 2uM final concentration against transgenic Leishmania Mexicana promastigotes LmGLUT1 that are glucose transport deficient and complemented with the human glucose transporter GLUT1. Activity is measured by DNA content using SYBR green in vitro).
Solute carrier family 2, facilitated glucose transporter member 1 (Homo sapiens), sequence (P11166 whole entry): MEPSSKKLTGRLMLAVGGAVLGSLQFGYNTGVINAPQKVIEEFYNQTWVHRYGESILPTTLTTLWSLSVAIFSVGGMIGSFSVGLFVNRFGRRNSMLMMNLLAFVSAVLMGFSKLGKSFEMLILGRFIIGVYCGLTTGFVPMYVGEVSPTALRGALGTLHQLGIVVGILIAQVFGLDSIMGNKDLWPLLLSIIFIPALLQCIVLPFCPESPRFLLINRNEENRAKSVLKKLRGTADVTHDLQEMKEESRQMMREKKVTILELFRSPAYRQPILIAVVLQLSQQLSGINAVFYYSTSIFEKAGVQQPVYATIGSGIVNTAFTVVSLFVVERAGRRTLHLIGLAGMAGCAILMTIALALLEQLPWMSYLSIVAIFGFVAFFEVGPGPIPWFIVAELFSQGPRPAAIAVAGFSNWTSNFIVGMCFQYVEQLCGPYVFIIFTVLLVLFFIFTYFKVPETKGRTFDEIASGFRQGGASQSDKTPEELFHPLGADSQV
Type: functional

Row | Compound | inhibition
1 | N#Cc1cccc(NC(=O)Nc2ccc3c(c2)CN(Cc2c[nH]c4ncccc24)C3)c1 | 6.66%
2 | CC(Nc1nncc(-c2cccc(F)c2)n1)c1ccc(F)cc1 (stereo not given) | 11.7%
3 | O=C(Nc1ccc2nc3n(c(=O)c2c1)CCCCC3)C(=O)N1CCC(Cc2ccccc2)CC1 | -0.67%
4 | CS(=O)(=O)NCCCNCc1cccc(-c2cccc(-c3nc4cc(F)ccc4[nH]3)c2)c1 | 1.53%
5 | CCCCN1CC[C@@H](CCC(O)c2cc(OCCC)nc3ccc(OC)cc23)[C@@H](CC)C1 (stereo not given in full) | -0.6%
6 | CC1CCN(c2nc(C(=O)NCCc3ccc(Cl)c(Cl)c3)c(C(C)C)s2)CC1 | 0.93%
7 | Cc1ccc2cc(C3NC(=O)c4ccccc4N3)c(Cl)nc2c1 (stereo not given) | 18.9%
8 | O=C(Nc1ccon1)c1cc(-c2cccnc2)nc2ccc(Cl)cc12 | 5.01%
9 | COc1ccc(CNCc2ccccc2)cc1-c1ccc(OC)c(S(=O)(=O)NCCN2CCCC2)c1 | -0.27%
10 | COc1c(CNCCCCCCNCc2c(OC)c(OC)c3ccccc3c2OC)c(OC)c2ccccc2c1OC | 67.6%
11 | CC(C)(C)c1ccc(CN2CCCCC(NC(=O)c3cc(-c4ccccc4F)cs3)C2)cc1 (stereo not given) | -1.83%
12 | COc1ccc(N2CCN(c3nc(N)c4cc(OC)c(OC)cc4n3)CC2C)cc1 (stereo not given) | 0.19%
13 | CCN(CCNC(=O)Nc1cc(C(F)(F)F)cc(C(F)(F)F)c1)c1cccc(C)c1 | 5.44%
14 | N=C(N)NN=Cc1c2ccccc2c(Cl)c2c(Cl)cccc12 | 24.6%
15 | CN(C)Cc1ccc(-c2cccc(NC(=O)c3cccc(Cl)c3)c2)cc1 | 2.44%
16 | COc1ccc2nccc([C@@H](O)CN3CCC(NC(=O)/C=C/c4ccc5ccccc5n4)CC3)c2c1 | 15.2%
17 | O=C(Nc1ccc(-c2nc3ccccc3[nH]2)cc1)C1CCCN(CC2CC2)C1 (stereo not given) | 12.9%
18 | N=c1n(CCN2CCCCC2)c2ccccc2n1CC(=O)c1cccc([N+](=O)[O-])c1 | 2.8%
19 | Cc1ccc(OCCCCON2C(=N)N=C(N)NC2(C)C)cc1C | 1.02%
20 | CCc1c(C(=O)NC2CCC(N3CCC(c4ccccc4C)CC3)CC2)[nH]c2ccc(Br)cc12 (stereo not given) | 5.69%

Row | Compound | inhibition
21 | CCN(CC)CCNC(=O)c1ccc(NC(=O)c2cc(-c3ccncc3)nc3ccccc23)cc1 | 0.16%
22 | N#CC(c1ccc(F)cc1)c1ccc2c(C(F)(F)F)cc(C(F)(F)F)nc2n1 (stereo not given) | 3.66%
23 | CCOC(=O)c1ccc(NC(=O)Nc2cccc(-c3ccc(-c4nc5cccc(C)c5[nH]4)s3)c2)cc1 | -0.56%
24 | FC(F)(F)c1ccc2[nH]c(-c3cccc(-c4cccc(CNCc5cnn(-c6ccccc6)n5)c4)c3)nc2c1 | 5.47%
25 | COc1ccc(NC(=O)/C=C/c2cc(F)cc(C(F)(F)F)c2)cc1OCCN(C(C)C)C(C)C | 9.32%
26 | Fc1ccc2[nH]c(-c3cccc(-c4ccc(CNCc5cnn(-c6ccccc6)n5)cc4)c3)nc2c1 | 0.4%
27 | CCCC(=O)Nc1ccc(OCCCCN(CC(C)(C)C)c2ccc(C#N)c(C(F)(F)F)c2)cc1 | 1.48%
28 | Cc1ccc(S(=O)(=O)N2CCCN(C(=O)c3cc(-c4ccccc4)[nH]n3)CC2)cc1 | -1.48%
29 | Cc1cccc2nc(-c3cccc(-c4cccc(NC(=O)CNc5ccc(C(N)=O)cc5)c4)c3)[nH]c12 | 4.73%
30 | COc1cc2nc(N3CCC(CNC(=O)c4ccc(-c5ccc(C(=O)N(C)C)cc5OCCO)cc4)CC3)nc(N)c2cc1OC | -1.09%
31 | CCOc1ccc2nc(NC(=O)c3csnn3)sc2c1 | 4.69%
32 | Fc1cccc(Cl)c1-c1nc(NCCC(c2ccccc2)c2ccccc2)no1 | -0.45%
33 | O=C(/C=C/c1ccc(-c2nc3ccc(Cl)cc3[nH]2)cc1)NCc1cccc(F)c1 | 4.5%
34 | CC(C)c1sc(-c2ccc(C(C)(C)C)cc2)nc1C(=O)NCCCN1CCCC1=O | 1.02%
35 | COc1ccc(-c2cnc3ccc(NC4CCC(O)CC4)nn23)cn1 (stereo not given) | 2.52%
36 | Cc1cccc2nc(-c3cccc(-c4cccc(NC(=O)c5ccoc5)c4)c3)[nH]c12 | 5.99%
37 | COc1ccc2nc(C)cc(N/N=C/C=C/c3ccccc3)c2c1 | 5.48%
38 | COc1cc(C(=O)Nc2ccc3nc(N4CCN(C)CC4)cc(C)c3c2)cc(OC)c1OC | 1.09%
39 | Cc1c(F)cc(C(=O)NC2CC2)cc1-c1ccc2c(cnn2S(=O)(=O)c2cccs2)c1 | 2.62%
40 | COc1cc2nc(NCCc3ccccc3)nc(NCc3nccs3)c2cc1OC | 1.89%

The compounds below were run against Hexose transporter 1 (Plasmodium falciparum) (UniProt O97467) (assay: ST_JUDE_LEISH: Cytotoxicity at 2uM final concentration against transgenic Leishmania Mexicana promastigotes LmPfHT that are glucose transport deficient and complemented with the Plasmodium falciparum hexose transporter. Activity is measured by DNA content using SYBR green in vitro).
Type: functional

Row | Compound | inhibition
41 | N#Cc1cccc(NC(=O)Nc2ccc3c(c2)CN(Cc2c[nH]c4ncccc24)C3)c1 | 7.47%
42 | CC(Nc1nncc(-c2cccc(F)c2)n1)c1ccc(F)cc1 (stereo not given) | 9.2%
43 | O=C(Nc1ccc2nc3n(c(=O)c2c1)CCCCC3)C(=O)N1CCC(Cc2ccccc2)CC1 | 0.77%
44 | CS(=O)(=O)NCCCNCc1cccc(-c2cccc(-c3nc4cc(F)ccc4[nH]3)c2)c1 | 1.37%
45 | CCCCN1CC[C@@H](CCC(O)c2cc(OCCC)nc3ccc(OC)cc23)[C@@H](CC)C1 (stereo not given in full) | -1.53%
46 | CC1CCN(c2nc(C(=O)NCCc3ccc(Cl)c(Cl)c3)c(C(C)C)s2)CC1 | 0.99%
47 | Cc1ccc2cc(C3NC(=O)c4ccccc4N3)c(Cl)nc2c1 (stereo not given) | 16.3%
48 | O=C(Nc1ccon1)c1cc(-c2cccnc2)nc2ccc(Cl)cc12 | 3.36%
49 | COc1ccc(CNCc2ccccc2)cc1-c1ccc(OC)c(S(=O)(=O)NCCN2CCCC2)c1 | -0.09%
50 | COc1c(CNCCCCCCNCc2c(OC)c(OC)c3ccccc3c2OC)c(OC)c2ccccc2c1OC | 11.8%
51 | CC(C)(C)c1ccc(CN2CCCCC(NC(=O)c3cc(-c4ccccc4F)cs3)C2)cc1 (stereo not given) | -0.56%
52 | COc1ccc(N2CCN(c3nc(N)c4cc(OC)c(OC)cc4n3)CC2C)cc1 (stereo not given) | 1.45%
53 | CCN(CCNC(=O)Nc1cc(C(F)(F)F)cc(C(F)(F)F)c1)c1cccc(C)c1 | 4.69%
54 | N=C(N)NN=Cc1c2ccccc2c(Cl)c2c(Cl)cccc12 | 26.2%
55 | CN(C)Cc1ccc(-c2cccc(NC(=O)c3cccc(Cl)c3)c2)cc1 | 1.66%
56 | COc1ccc2nccc([C@@H](O)CN3CCC(NC(=O)/C=C/c4ccc5ccccc5n4)CC3)c2c1 | 13.2%
57 | O=C(Nc1ccc(-c2nc3ccccc3[nH]2)cc1)C1CCCN(CC2CC2)C1 (stereo not given) | 10.8%
58 | N=c1n(CCN2CCCCC2)c2ccccc2n1CC(=O)c1cccc([N+](=O)[O-])c1 | 4.32%
59 | Cc1ccc(OCCCCON2C(=N)N=C(N)NC2(C)C)cc1C | 1%
60 | CCc1c(C(=O)NC2CCC(N3CCC(c4ccccc4C)CC3)CC2)[nH]c2ccc(Br)cc12 (stereo not given) | 5.55%

Row | Compound | inhibition
61 | CCN(CC)CCNC(=O)c1ccc(NC(=O)c2cc(-c3ccncc3)nc3ccccc23)cc1 | -0.76%
62 | N#CC(c1ccc(F)cc1)c1ccc2c(C(F)(F)F)cc(C(F)(F)F)nc2n1 (stereo not given) | 4.6%
63 | CCOC(=O)c1ccc(NC(=O)Nc2cccc(-c3ccc(-c4nc5cccc(C)c5[nH]4)s3)c2)cc1 | 0.81%
64 | FC(F)(F)c1ccc2[nH]c(-c3cccc(-c4cccc(CNCc5cnn(-c6ccccc6)n5)c4)c3)nc2c1 | 5.16%
65 | COc1ccc(NC(=O)/C=C/c2cc(F)cc(C(F)(F)F)c2)cc1OCCN(C(C)C)C(C)C | 9.92%
66 | Fc1ccc2[nH]c(-c3cccc(-c4ccc(CNCc5cnn(-c6ccccc6)n5)cc4)c3)nc2c1 | 1.9%
67 | CCCC(=O)Nc1ccc(OCCCCN(CC(C)(C)C)c2ccc(C#N)c(C(F)(F)F)c2)cc1 | 1.02%
68 | Cc1ccc(S(=O)(=O)N2CCCN(C(=O)c3cc(-c4ccccc4)[nH]n3)CC2)cc1 | 0.45%
69 | Cc1cccc2nc(-c3cccc(-c4cccc(NC(=O)CNc5ccc(C(N)=O)cc5)c4)c3)[nH]c12 | 4.35%
70 | COc1cc2nc(N3CCC(CNC(=O)c4ccc(-c5ccc(C(=O)N(C)C)cc5OCCO)cc4)CC3)nc(N)c2cc1OC | 2.24%
71 | CCOc1ccc2nc(NC(=O)c3csnn3)sc2c1 | 3.55%
72 | Fc1cccc(Cl)c1-c1nc(NCCC(c2ccccc2)c2ccccc2)no1 | 0.05%
73 | O=C(/C=C/c1ccc(-c2nc3ccc(Cl)cc3[nH]2)cc1)NCc1cccc(F)c1 | 4.66%
74 | CC(C)c1sc(-c2ccc(C(C)(C)C)cc2)nc1C(=O)NCCCN1CCCC1=O | 1.22%
75 | COc1ccc(-c2cnc3ccc(NC4CCC(O)CC4)nn23)cn1 (stereo not given) | 0.45%
76 | Cc1cccc2nc(-c3cccc(-c4cccc(NC(=O)c5ccoc5)c4)c3)[nH]c12 | 5.37%
77 | COc1ccc2nc(C)cc(N/N=C/C=C/c3ccccc3)c2c1 | 7.46%
78 | COc1cc(C(=O)Nc2ccc3nc(N4CCN(C)CC4)cc(C)c3c2)cc(OC)c1OC | 0.31%
79 | Cc1c(F)cc(C(=O)NC2CC2)cc1-c1ccc2c(cnn2S(=O)(=O)c2cccs2)c1 | 5.11%
80 | COc1cc2nc(NCCc3ccccc3)nc(NCc3nccs3)c2cc1OC | 2.47%
